Experimental data as given in PubChem BioAssay AID651863 (Broad Institute, 2012).
Potency and affinity values are given separately. The source made the active and inactive calls.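 The calls were made as follows: active = compounds whose fitted half-maximal cell-killing dose is at most twice the top tested dose; inconclusive = flat curve with 30 to 70 percent signal loss, or poor fit; inactive = the rest.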

Test: kidney cell line viability loss – HEK293T, luminescence plate reader, powder samples, set 4, cytotoxicity control, dose response (AID 651863)
Conditions: CellTiter-Glo ATP luminescence, 48 h; series mostly up to 26 µM

| SMILES | outcome |
| --- | --- |
| O=C(O)[C@H]1CCCC[C@H]1C(=O)N1CCc2ccccc2[C@H]1CNS(=O)(=O)c1ccc([N+](=O)[O-])cc1 | inactive |
| Cc1cc(C)c(S(=O)(=O)Nc2nc(C(C(=O)OC(C)C)C(=O)C(F)(F)F)nc3ccccc23)c(C)c1 (stereo not drawn) | inactive |
| Cc1cc(C)c(S(=O)(=O)Nc2cc(C(C(=O)OCc3ccccc3)C(=O)OCc3ccccc3)c(O)c3ccccc23)c(C)c1 | inactive |
| O=C(O)CC(=O)N1CCc2ccccc2C1CN1C(=O)c2ccccc2C1=O (stereo not drawn) | inactive |
| COc1ccccc1CCNC(=O)[C@@H]1c2ccccc2CCN1C(=O)C1CCCCC1C(=O)O (stereo partly drawn) | inactive |
| O=C(NCCCN1CCOCC1)c1ccccc1C(=O)NC[C@@H]1c2ccccc2CCN1C(=O)C1CCCCC1C(=O)O (stereo partly drawn) | inactive |
| O=C1c2ccccc2C(=O)N1C[C@@H]1c2ccccc2CCN1C(=O)C1CCCCC1 | inactive |
| O=C1c2ccccc2C(=O)N1CC1=NCCc2ccccc21 | inactive |
| O=C(NC[C@@H]1c2ccccc2CCN1C(=O)[C@@H]1CCCC[C@@H]1C(=O)O)c1ccc(CN2CCOCC2)cc1 | inactive |
| O=C(NCCc1ccccc1)c1ccccc1C(=O)NC[C@@H]1c2ccccc2CCN1C(=O)C1CCCCC1C(=O)O (stereo partly drawn) | inactive |
| CCOC(=O)C(C(=O)OCC)c1cc(CN2C(=O)c3ccccc3C2=O)c2ccccc2n1 | inactive |
| Cc1ccc(S(=O)(=O)NNc2nc(N3CC(O)CC3C(=O)O)nc3ccccc23)cc1 (stereo not drawn) | inactive |
| NC(=O)c1ccccc1C(=O)NC[C@@H]1c2ccccc2CCN1C(=O)[C@@H]1CCCC[C@@H]1C(=O)O | inactive |
| O=C(O)[C@H]1CCCC[C@H]1C(=O)NC(CN1C(=O)c2ccccc2C1=O)c1ccccc1 (stereo partly drawn) | inactive |
| Cc1ccc(S(=O)(=O)NNc2nc(C(C(=O)OC(C)C)C(=O)C(F)(F)F)nc3ccccc23)cc1 (stereo not drawn) | inactive |
| O=C(O)[C@H]1CCCC[C@H]1C(=O)N1CCc2ccccc2C1 (racemic) | inactive |
| O=C(NC[C@@H]1c2ccccc2CCN1C(=O)[C@@H]1CCCC[C@@H]1C(=O)O)c1ccccc1CO | inactive |
| C=CC(=O)NC[C@@H]1c2ccccc2CCN1C(=O)[C@@H]1CCCC[C@@H]1C(=O)O | inactive |
